Laboratory results as given in ChEMBL document CHEMBL4808148, “HDAC6 screening dataset using tau-based substrate in an enzymatic assay yields selective inhibitors and activators” (2021).
About 390 (7%) of roughly 5,600 compounds showed an effect of 50% or more. Only a selection was taken, and strong results are over-represented in it overall.

Key:
[1] = biological target: T1, Protein deacetylase HDAC6 (Homo sapiens) (UniProt Q9UBN7); settings: at 10 µM
T1 sequence (whole entry): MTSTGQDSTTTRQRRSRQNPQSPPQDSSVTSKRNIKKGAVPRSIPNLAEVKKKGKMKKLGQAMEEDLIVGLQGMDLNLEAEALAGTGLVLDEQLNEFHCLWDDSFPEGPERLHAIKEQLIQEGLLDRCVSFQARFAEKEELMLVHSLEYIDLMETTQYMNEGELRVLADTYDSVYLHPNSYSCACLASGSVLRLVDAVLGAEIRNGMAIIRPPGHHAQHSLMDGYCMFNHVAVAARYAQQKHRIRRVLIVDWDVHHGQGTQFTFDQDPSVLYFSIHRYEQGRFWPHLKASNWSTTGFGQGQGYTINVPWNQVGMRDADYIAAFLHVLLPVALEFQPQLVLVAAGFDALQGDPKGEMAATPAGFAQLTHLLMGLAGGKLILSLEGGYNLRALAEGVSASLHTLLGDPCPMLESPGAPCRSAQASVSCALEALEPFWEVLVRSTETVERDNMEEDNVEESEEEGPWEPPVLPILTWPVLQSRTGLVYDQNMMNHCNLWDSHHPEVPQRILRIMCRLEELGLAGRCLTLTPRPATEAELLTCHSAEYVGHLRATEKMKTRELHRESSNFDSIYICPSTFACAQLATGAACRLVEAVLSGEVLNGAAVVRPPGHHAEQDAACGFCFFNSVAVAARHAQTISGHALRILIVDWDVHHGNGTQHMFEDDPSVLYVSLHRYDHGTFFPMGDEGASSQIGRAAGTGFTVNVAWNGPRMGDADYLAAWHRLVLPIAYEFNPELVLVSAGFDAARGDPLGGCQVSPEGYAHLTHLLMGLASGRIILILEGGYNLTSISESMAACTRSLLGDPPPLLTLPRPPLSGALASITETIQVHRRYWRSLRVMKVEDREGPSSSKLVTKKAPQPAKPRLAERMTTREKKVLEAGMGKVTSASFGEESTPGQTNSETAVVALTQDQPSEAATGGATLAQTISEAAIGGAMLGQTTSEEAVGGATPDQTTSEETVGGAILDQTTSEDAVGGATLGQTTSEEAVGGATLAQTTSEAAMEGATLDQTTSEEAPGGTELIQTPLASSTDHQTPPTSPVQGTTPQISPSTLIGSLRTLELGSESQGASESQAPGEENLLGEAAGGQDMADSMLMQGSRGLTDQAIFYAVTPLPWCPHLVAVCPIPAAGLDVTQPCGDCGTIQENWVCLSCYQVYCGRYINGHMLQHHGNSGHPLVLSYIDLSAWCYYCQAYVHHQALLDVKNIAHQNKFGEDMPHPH

[2] = biological target: Protein deacetylase HDAC6 (Homo sapiens) (UniProt Q9UBN7); settings: at 10 µM; remark: listed apart in the source

CCOC(=O)[C@H](Cc1ccc([N+](=O)[O-])cc1)NC(=O)c1ccccc1
inhibition [1]: 14.4%

COc1cc(N2CCN(C)CC2)ccc1Nc1ncc2c(n1)N(C)c1ccccc1C(=O)N2C
inhibition [1]: 0.79%

O=C(Nc1ccncc1)C(=O)c1cn(Cc2ccc(Cl)cc2)c2ccccc12
inhibition [1]: 11.2%

CNC(=O)Oc1ccccc1OC(C)C
inhibition [1]: 19.4%

C[C@@H]1CN(CCCn2c3ccccc3c3ccccc32)C[C@H](C)N1
inhibition [1]: 1.8%

HYALURONIC ACID, CHEMBL5314376
inhibition [2]: -9.36%

Cc1[nH]c(/C=C2\C(=O)Nc3cc(-c4ccccc4)ccc32)c(C)c1CCC(=O)O
inhibition [1]: 95.2%

CC(C)c1cnn2c(NCc3ccccc3)cc(NCCCCCCN)nc12
inhibition [1]: 61.1%

CCOC(=O)[C@H](CCc1ccccc1)N[C@@H](C)C(=O)N1Cc2cc(OC)c(OC)cc2C[C@H]1C(=O)O
inhibition [1]: -0.68%

O=C(CC1CC(c2ccc(F)cc2F)=NO1)N1CCOCC1 (racemic)
inhibition [1]: 99.4%

Cc1ccc(NCCCc2ccccc2)c(N)c1
inhibition [1]: 78.2%

CCOc1ccc(S(=O)(=O)O)c2cccnc12
inhibition [1]: 102%

Cc1cccc(/C=N/Nc2cc(N3CCOCC3)n3nc(-c4ccncc4)cc3n2)c1
inhibition [1]: -1.46%

CC(C)(C)C(=O)NCCCC(=O)O
inhibition [1]: 0.18%

CN(C)[C@@H](CCOc1cccc2ccccc12)c1ccccc1
inhibition [1]: 53%

CCn1cnc(C(=O)NC)c1C(=O)NC
inhibition [1]: -8.83%

O=C1NC(=O)c2c1c1c3ccccc3n3c1c1c2c2ccccc2n1C1CCC3O1
inhibition [1]: 1.84%

Cc1cc(C)nc(NS(=O)(=O)c2ccc(NC(=S)NC(=O)COc3ccc(Br)cc3Cl)cc2)n1
inhibition [1]: 19.5%

O=C(O)CC(S)C(=O)O (stereo not drawn)
inhibition [1]: 18.6%

O=C(Nc1cc(C(F)(F)F)cc(C(F)(F)F)c1)c1cc(Cl)ccc1O
inhibition [1]: 3.28%

CC(C)Oc1ccc(-c2nc(-c3cccc4c3CCC4NCCC(=O)O)no2)cc1C#N (stereo not drawn)
inhibition [1]: 25.6%

CN[C@H]1C[C@@H](N)[C@H](O)[C@@H](O[C@@H]2O[C@H](CO)[C@H](O)[C@@H]3OC4(O[C@H]23)O[C@H]([C@@H](N)CO)[C@H](O)[C@H](O)[C@H]4O)[C@@H]1O (stereo partly drawn)
inhibition [1]: 6.11%

COc1ccc(-n2nc3c4c([nH]cc-3c2=O)CCCCC4)cc1
inhibition [1]: 40.9%

N=C(Nc1ccccc1)c1cccs1
inhibition [1]: 37.1%

C=CC(=O)N1CCC[C@@H](n2c(=O)n(-c3ccc(Oc4ccccc4)cc3)c3c(N)ncnc32)C1
inhibition [1]: 9.93%

N[C@H](C(=O)O)[C@@H]1CC(Cl)=NO1
inhibition [1]: 2.38%

CC(C(=O)O)c1ccc(-c2ccccc2)c(F)c1 (racemic)
inhibition [1]: 13.4%

CN(C)CCC=C1c2ccccc2CCc2ccccc21
inhibition [1]: 60.4%

Cc1ccc(Cl)c(OCC(O)CNC(C)(C)C)c1 (stereo not drawn)
inhibition [1]: 14.8%

CN(CCOP(=O)(O)O)C(=N)N
inhibition [1]: 20.7%

C[C@@H](N[C@H]1CCCC[C@@H]1NC(=O)c1ccc(Cl)cc1)c1cccc2ccccc12
inhibition [1]: 18.9%

CC(C)(C)NCC(O)c1cc(Br)no1 (stereo not drawn)
inhibition [1]: 18.5%

COc1cc([C@@H]2c3cc4c(cc3[C@@H](O[C@@H]3O[C@@H]5CO[C@@H](C)O[C@H]5[C@H](O)[C@H]3O)[C@H]3COC(=O)[C@H]23)OCO4)cc(OC)c1OP(=O)(O)O
inhibition [1]: 5.48%

COc1nc(N)nc2c1ncn2[C@@H]1O[C@H](CO)[C@@H](O)[C@@H]1O
inhibition [1]: 35.9%

COC(=O)N[C@@H](C)CNc1nccc(-c2cn(C(C)C)nc2-c2cc(Cl)cc(NS(C)(=O)=O)c2F)n1
inhibition [1]: -2.53%

CCOC(=O)C1=C(N)Oc2ccc(Br)cc2[C@H]1[C@H](C#N)C(=O)OCC
inhibition [1]: 52.9%

CCCCCCCCCCCCCCCc1cccc(OCC(=O)NCCO)c1
inhibition [1]: -3.57%

CC(C)[C@@H]1C(=O)N(S(C)(=O)=O)[C@@H]2CCN(C(=O)/C=C/CN3CCCCC3)[C@H]21
inhibition [1]: -9.25%

O=C(O[C@H]1[C@H](OC(=O)c2cccnc2)[C@@H](OC(=O)c2cccnc2)[C@H](OC(=O)c2cccnc2)[C@@H](OC(=O)c2cccnc2)[C@H]1OC(=O)c1cccnc1)c1cccnc1
inhibition [1]: -5.99%

C/C(=N\NC(=N)N)c1cc(NC(=O)CCCCCCCCC(=O)Nc2cc(/C(C)=N/NC(=N)N)cc(/C(C)=N/NC(=N)N)c2)cc(/C(C)=N/NC(=N)N)c1
inhibition [1]: 77.6%

CCN(CC)C(=O)C1(c2ccccc2)CC1CN (stereo not drawn)
inhibition [1]: -2.35%

CC(C1=C(CCN(C)C)Cc2ccccc21)c1ccccn1 (stereo not drawn)
inhibition [1]: -6.73%

C#CCC(Cc1cnc2nc(N)nc(N)c2n1)c1ccc(C(=O)N[C@@H](CCC(=O)O)C(=O)O)cc1 (stereo partly drawn)
inhibition [1]: 30%

CO[C@H]1/C=C\C=C(/C)C(=O)NC2=CC(=O)C(NCCN(C)C)=C(C[C@@H](C)C[C@H](OC)[C@H](O)[C@@H](C)/C=C(\C)[C@@H]1OC(N)=O)C2=O
inhibition [1]: 6.6%

O=C(NCC1CCOCC1)c1cnc(Nc2ccc(Cl)cc2Cl)nc1C(F)(F)F
inhibition [1]: -5.57%

CCCCN1[C@@H]2CC[C@H]1C[C@@H](OC(c1ccc(F)cc1)c1ccc(F)cc1)C2
inhibition [1]: 7.33%

Cc1cc(C(=O)Nc2cccc(C(=O)Nc3cccc(C(F)(F)F)c3)c2)on1
inhibition [1]: 16.4%

CS(=O)(=O)c1ccc(Cn2c3c(c4cc(F)cc(F)c42)CCCC3CC(=O)O)cc1 (stereo not drawn)
inhibition [1]: -7.09%
